Bioassay records: PubChem, National Center for Advancing Translational Sciences (NCATS)
PTHR1 agonist: qHTS for PTHR1 Agonists: Primary Screen. Parathyroid hormone/parathyroid hormone-related peptide receptor (Homo sapiens), Q03431. HEK293 GP2 PTHR1 cells, GloSensor cAMP luminescence, 1 h. Potency, µM (doses to about 115 µM), for inactives: top-dose activation, hits mostly activators. 410,000 compounds, 0.075% hits; note: potency is the fitted concentration of half-maximal effect; nearly all actives have a fitted effect of over 55% in size
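HEK-293-derived GP2 cells expressing PTHR1 and a GloSensor cAMP reporter, 3,000/well, plated overnight, given luciferin plus IBMX (each 0.5 mM as added) for 1 h at 37 °C, then compound for 1 h at 37 °C. Luminescence was read after 15 min at room temperature.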
PINK1 expr mod: A Quantitative High throughput Screen to Identify Chemical Modulators of PINK1 Expression; PINK1 immunofluorescence, high-content cytometry, 24 h; Potency, µM (titrated, usually from 76.6 µM), without a hit: at the top dose activation (PINK1 increase), actives largely listed as activators; 410,000 compounds, 0.2% hits; active = well fitted activation curve with a large enough effect; inconclusive = small, poorly fitted or top-dose-only effect; cell line not stated here; note: potency is the fitted concentration of half-maximal effect; % of control where 0% means no effect; nearly all actives have a fitted effect of over 65% in size
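Stable cell line, 250 cells/well, 12 h attachment; compounds pinned at 5 concentrations, 24 h; CCCP control. Fixed with nuclear dye, primary antibodies 12 h at 10 degrees C, secondary plus cell stain; laser-scanning cytometer read.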
mIDH1 inhibitor: qHTS for Inhibitors of mutant isocitrate dehydrogenase 1 (IDH1): qHTS | 390,000 compounds, 0.093% hits | Potency, µM (top dose mostly 76.6 µM), without a hit: at the top dose activity change, negative = inhibition, most hits filed as inhibitors | AID 602179, 2012 | IDH1-R132H enzyme, NADPH consumption, diaphorase/resazurin fluorescence; note: potency is the fitted concentration of half-maximal effect; % is set by controls: 0 for no effect and ±100 for the full control effect; nearly all actives have a fitted effect of over 65% in size
Target sequence (O75874 whole entry R132H, stated change not applied): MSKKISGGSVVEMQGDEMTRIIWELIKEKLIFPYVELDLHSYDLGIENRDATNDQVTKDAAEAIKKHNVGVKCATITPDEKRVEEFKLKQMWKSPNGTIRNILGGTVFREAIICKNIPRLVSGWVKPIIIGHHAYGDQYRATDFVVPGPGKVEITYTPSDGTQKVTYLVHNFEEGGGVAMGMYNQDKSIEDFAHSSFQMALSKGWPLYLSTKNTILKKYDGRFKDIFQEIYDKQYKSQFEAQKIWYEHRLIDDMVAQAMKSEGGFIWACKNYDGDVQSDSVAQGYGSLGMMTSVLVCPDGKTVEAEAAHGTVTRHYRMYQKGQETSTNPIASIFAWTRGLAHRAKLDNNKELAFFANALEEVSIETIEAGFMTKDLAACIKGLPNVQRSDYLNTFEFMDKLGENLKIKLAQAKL
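IDH1-R132H (0.5 ug/mL dispensed) in pH 7.5 Tris buffer was preincubated 30 min with compound, then given a substrate mix of 0.016 mM NADPH and 2 mM alpha-KG for 80 min at room temperature; remaining NADPH was read by diaphorase/resazurin fluorescence.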
LDHA inh: qHTS assay for inhibitors of human lactate dehydrogenase; purified LDHA, NADH/diaphorase-resazurin fluorescence; stronger effect = lower value; activity change, % (values are at about 110 or 230 µM); 480,000 compounds, 0.15% hits; AID 1347041, 2019; in the data active = activity change below about -30%; inconclusive = mostly about -25% to -30%;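 note: plate controls were DMSO wells for no effect and wells without enzyme for full effect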
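LDH5 2 nM; NADH 0.06 mM, pyruvate 0.2 mM; 200 mM Tris pH 7.4, EDTA, Tween-20; 5 min RT. Detection: diaphorase 0.133 mg/mL + resazurin 37 µM, fluorescence ex540/em590 at 0 and 20 min; normalized to enzyme-free and DMSO wells.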
Vif-APOBEC3F blk: qHTS for Inhibitors of Vif-A3F Interactions: qHTS; HeLa A3F-eYFP + Vif (tagged APOBEC3F with the HIV-1 protein that degrades it), YFP fluorescence increase; Potency, µM (top dose mostly 46.1 µM), without a hit: top-dose activity, negative = active; 390,000 compounds, 0.2% hits; note: potency is the fitted concentration of half-maximal effect; % of control where 0% means no effect; nearly all actives have a fitted effect of over 65% in size
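HeLa cells stably expressing A3F-eYFP plus Vif, plated and incubated overnight at 37 deg C, then exposed to compounds overnight at 37 deg C. Blocked degradation read as raised yellow fluorescence (Ex 488/Em 500-530).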
Vif-A3G inh: qHTS for Inhibitors of Vif-A3G Interactions: qHTS; HeLa A3G-eYFP + Vif (tagged APOBEC3G with the HIV-1 protein that degrades it), YFP fluorescence, overnight; Potency, µM (top dose mostly 46.1 µM), for the others: top-dose activity, negative = active, hits mostly inhibitors; 410,000 compounds, 0.076% hits; AID 602310, 2012; note: potency is the fitted concentration of half-maximal effect; % is set by controls: 0 for no effect and ±100 for the full control effect; nearly all actives have a fitted effect of over 60% in size
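HeLa cells stably expressing Vif and C-terminally eYFP-tagged A3G, seeded overnight at 37 deg C, then exposed to compound by pintool overnight at 37 deg C. Rise in yellow fluorescence (Ex 488/Em 500-530, Acumen) marks blocked Vif-driven A3G degradation.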
Active calls of the source: *; i = inactive; u = inconclusive; x = no result given; ! = not active in a repeat; [ ] = dose if it differs, or a comment. An excerpt weighted towards active compounds, which were near 0.59% of everything screened. Unless noted, calls come from the whole dose curve; as a rule, active = well fitted curve in the direction sought with a large enough effect; inconclusive = small, poorly fitted or top-dose-only effect, or another doubt; inactive = no such curve, though single readings can be large; an effect the other way counts as inactive or inconclusive.

SMILES	PTHR1 agonist	PINK1 expr mod	mIDH1 inhibitor	LDHA inh	Vif-APOBEC3F blk	Vif-A3G inh
CCc1nc(C)ccc1OCC(=O)NCCCN(C)C	24.9%[57.5 µM]	0.5%[38.3 µM]	0.0%	-32.8*	0.9%	-0.5%
CCOc1c2c(c(-c3ccc4c(c3)OCO4)c3cc(OC)c(OC)cc13)C(=O)OC2	x	14.1µM*	x	2.3	x	3.7%
COc1ccccc1-c1oc2ccccc2c1-c1ccc2c(c1)OCO2	-15.2%	11.1%	7.4%	2.6	0.1%	-12.7%
Cc1cccc(NC(=O)Cc2coc3ccc4ccccc4c23)n1	-2.2%[57.5 µM]	11.2µM*	2.0%	2.9	4.4%	-20.5%
CC1(C)CC(N2CCN(Cc3ccccc3)CC2)=CC(=[N+]2CCCCC2)C1	-84.5%	u	4.6%	-43.1*	-8.7%	-2.7%
Cc1cc(C)nc(Nc2nc(C(N)Cc3ccccc3)cs2)n1 (stereo not drawn)	-24.7%	11.4%	x	-8.0	x	4.47µM*
c1ccc(CSc2ccc(-c3ccccn3)nn2)cc1	-27.0%	3.1%	9.8%	-9.0	1.3%	-6.1%
COc1ccc2oc(=O)cc(-c3cc4cccc(OC)c4o3)c2c1	-4.2%	5.0%	17.9%	-33.3*!	-12.7%	-9.7%
CCCNC(=O)COc1ccc2ccc(=O)oc2c1	x	x	x	-2.0	x	x
COc1ccc(C(=O)NC(C)CCc2ccccc2)cc1[N+](=O)[O-] (stereo not drawn)	i	-0.9%	-1.2%	-0.7	-12.7%	3.6%
Cc1ccc(CN2CCN(Cc3c[nH]c4ccccc34)CC2)cc1	x	x	x	7.0	x	x
N#Cc1cc(C(=O)c2cc(Br)ccc2O)cn(C2CCCCC2)c1=O	-29.2%	22.4µM*	1.1%	-3.0	-1.1%	-0.8%
CCS(=O)(=O)N1CCC(C(=O)NCCc2ccc(OC)c(OC)c2)CC1	i	10µM*	-1.3%	-13.3	-4.1%	1.5%
Cc1cc(OC(=O)c2cccc(C)c2C)ccc1C(C)C	x	x	x	6.0	x	x
Brc1ccc(CN2CCSCC2)cc1	u	u	0.9%	-30.2*	-5.9%	-0.5%
Cc1nc2ccccc2nc1CN1C(=O)NC2(CCCCCC2)C1=O	x	x	x	-2.7	x	x
COc1cccc2cc(-c3cc(=O)oc4ccc(C)cc34)oc12	x	x	x	0.2	x	x
Cc1cc(C)c(NC(=O)Cn2c(=O)n(Cc3ccc(C(=O)NCc4ccco4)cc3)c(=O)c3sccc32)c(C)c1	i	0.5%	-7.5%	-18.0	u	8.91µM*
Cc1cc(C(c2ccccc2Cl)N2CCN(C)CC2)c(NC(=O)c2ccco2)s1 (stereo not drawn)	x	x	x	4.2	x	x
O=C(Nc1ccc2oc(C3CC3)nc2c1)c1ccc[nH]c1=O	x	x	x	-4.7	x	x
CC(C)(C)Cc1c(-c2ccc(Br)cc2)nc2ccc(Cl)cn12	-0.6%	u	12.1%	3.3	u	-3.8%
Cn1c(/C=C/c2ccc([N+](=O)[O-])o2)nc2ccccc2c1=O	-10.3%	7.4%	5.7%	1.8	11.2µM*	2.82µM*
CC(=O)c1ccc(NC(=O)C(C)Sc2ccccc2C(=O)NCC(=O)C(C)(C)C)cc1 (stereo not drawn)	x	x	x	-3.0	x	x
Cc1nc2c3cc(Cl)ccc3n(CCN3CCCCC3)c2s1	i	3.98µM*	2.2%	-0.3	-16.6%	-14.5%
